ChEMBL document CHEMBL4888484, “Replenishing the malaria drug discovery pipeline: Screening and hit evaluation of the MMV Hit Generation Library 1 (HGL1) against asexual blood stage Plasmodium falciparum ,using a nano luciferase reporter read-out” (2022)
The campaign covered roughly 150,000 compounds. About 540 (0.36%) showed an effect of 50% or more. The full list was thinned out, with strong results kept by preference.

Tested on: Plasmodium falciparum
Assay: Primary screen in NF54 nanoGlo assay, in single point, at 2uM, 72h; a lower Z score goes with more inhibition
Assay type: functional, Erythrocyte
Settings: timepoint 72 hour

Row | SMILES | % Inhibition | Z score
1 | COCCNC(=O)CCc1cn(-c2ccccc2)nc1-c1ccc2c(c1)OCO2 | -10% | 1.35
2 | Cc1cc(NC(=O)c2cccc(-n3ccnn3)c2)nc(=O)[nH]1 | -14% | 2.12
3 | CC(Cc1ccccc1Cl)C(=O)NC1CCN(C(=O)Nc2ccccc2)C1 (stereo not given) | -1% | 0.11
4 | Cc1c(C(=O)NC2CCN(c3ccc(=O)n(C)n3)CC2)cc(-c2ccc(F)cc2)n1C | -5% | 0.6
5 | Cc1c(F)cccc1NC(=O)N1CCN(C2=CC3=N[C@@H](C)CN3C=N2)CC1 | 57% | -7.99
6 | COc1c[nH]c(C(=O)NC2CCCC2)cc1=O | -5% | 0.85
7 | COC1(C)CCN(C(=O)c2ccon2)CC1 | -4% | 0.52
8 | CCn1cc(C(=O)Nc2ccc(OCCN3CC[C@H](C)C3)cc2)cn1 | 5% | -0.92
9 | CNc1nc(N2CCOCC2)nc2ccccc12 | 2% | -0.34
10 | COc1ccc(-c2cc(C(=O)N[C@H]3CCN(c4ccc(=O)n(C)n4)C3)c(C)n2C)cc1 | 67% | -11.23
11 | O=c1[nH]nc(-c2ccc(Cl)cc2)c2cn(-c3ccc(Cl)cc3)nc12 | -14% | 1.65
12 | Cc1ccc2c(c1)C(=O)N1CCCC1C(=O)N2CC(=O)NCC1CCCO1 (stereo not given) | -1% | 0.1
13 | CCc1nnc([C@@H]2CCCN2C(=O)NCc2ccc(F)cc2)[nH]1 | -5% | 0.68
14 | COc1ccc(-c2nccn3cc(C(=O)N4CCCC4)nc23)cc1 | 26% | -2.95
15 | CCOC(=O)c1nc(NCC2CCN(Cc3ccccc3F)CC2)c2ccccc2n1 | -6% | 1.09
16 | Cc1ccsc1-c1noc([C@H]2CCc3nccn3C2)n1 | -5% | 0.62
17 | CCN(CC)CCN(CC)C(=O)c1cccc(-c2ccc(C)nc2N)c1 | -7% | 0.71
18 | FC(F)(F)c1ccc(-c2nc(Cn3ccnn3)co2)cc1 | 89% | -0.03
19 | Cc1c(F)cccc1C(=O)N(C)Cc1cc(C2CC2)on1 | 1% | -0.14
20 | COc1cccc(NC(=O)Cn2c(C)ccc(NS(=O)(=O)c3ccc(C)cc3)c2=O)c1 | 74% | -9.85
21 | O=C(c1ccc2c(c1)CCC2)N1CC(O)C1 | 0% | 0
22 | CN(C)c1nc(N[C@H]2CCS(=O)(=O)C2)ncc1F | -3% | 0.33

Row | SMILES | % Inhibition | Z score
23 | CC(NCC(C)N1CCOCC1C)c1cnn(C(C)C)c1 (stereo not given) | 1% | -0.14
24 | CCc1nc(CCNC(=O)Cc2sc(N)nc2C)no1 | -22% | 2.33
25 | O=C(NCCc1n[nH]c(=O)[nH]1)c1c(F)cc(Br)cc1F | -3% | 0.32
26 | CN(CCCn1ccnc1)C(=O)c1ccnc(N(C)C)c1 | -12% | 1.13
27 | Cn1nccc1NC(=O)Cn1ncc2cc(-c3cccc4cccnc34)ccc21 | 0% | -0.05
28 | COCCCCC(=O)N1CCC[C@H](N)[C@@H]1c1ccccc1OC | 4% | -0.43
29 | Cc1cnn(CCCNC(=O)C[C@H]2COCCN2Cc2ccc(C)o2)c1 | -20% | 2.24
30 | Nc1c2c(nc3c1cnn3-c1cc(F)cc(F)c1)CCCC2=O | -9% | 1.23
31 | CCC[N+]1(CC#C[C@@](O)(c2ccccc2)C2(C)CCCC2)CCCCC1 | 51% | -4.55
32 | CC(NCC(O)COc1ccc2c(c1)OCO2)c1ccccc1 (stereo not given) | -9% | 1.69
33 | CC(C)(C)[C@H]1CCc2c(sc(NC(=O)c3cc(-c4ccccc4)nc4ccccc34)c2C#N)C1 | 13% | -1.58
34 | c1ccc2c(-c3cc4c(c(O[C@H]5CCOC5)c3)OCCNC4)csc2c1 | -8% | 1.61
35 | NC(=O)c1ccc(C(=O)OC2CCCCCC2)cn1 | 3% | -0.42
36 | CCc1cc(-c2cccc(C(=O)N3C[C@@H]4CC[C@H](C3)C(=O)N4)c2)nc(C)n1 | -4% | 0.67
37 | c1cnc(NCc2cnc(N3CCCC3)s2)cn1 | -3% | 0.38
38 | CN(C)C(=NCCC1CCCC1)N(C)C | -7% | 0.94
39 | O=C(Nc1ccc(-n2cnnn2)cc1)c1coc(-c2ccccc2)n1 | -6% | 1.22
40 | CCOC(=O)C1CCCN(C2CCN(C(=O)CCC3(Cc4ccc(C)cc4)CCC(=O)N3)CC2)C1 (stereo not given) | -5% | 0.68
41 | CN(C(=O)C(C)(C)Nc1ncc(C(F)(F)F)cc1Cl)c1ccc(Cl)cc1 | 59% | -7.64
42 | O=C(NCC1(c2ccccc2)CCCCCC1)N1CCO[C@@H](CO)C1 | -5% | 0.59
43 | Cc1ccc(NC(=O)c2c(C)nc3sc(C(=O)NCc4ccccc4)c(N)c3c2-c2ccccc2Cl)c(C)c1 | 90% | -8.85
44 | Fc1ccccc1N1CCN(C2CCN(Cc3ccncc3)CC2)CC1 | 20% | -2.44

Row | SMILES | % Inhibition | Z score
45 | CCn1c(-c2cc(NC(=O)c3ccc4c(c3)OCO4)[nH]n2)cc2ccc(OC)cc21 | 52% | -0.45
46 | O=C1CC(C(=O)N2CCCC2c2ccncc2)CN1c1ccccc1 (stereo not given) | -8% | 1.05
47 | Cc1nc2ccccn2c(=O)c1CCN[C@@H](C)c1cccc(-n2cccn2)c1 | 0% | 0.05
48 | COc1cc(C(=O)NCC2(C)CCCCCC2)on1 | -5% | 0.52
49 | CC(C)c1nccn1CC(=O)NC(C1CC1)C1CC1 | 1% | -0.12
50 | Cc1[nH]c2ncnc(NC(=O)c3cccc(-n4ccnn4)c3)c2c1C | 65% | -1.3
51 | COc1cccc2c(Nc3ccc(C(=O)O)cc3)cc(C)nc12 | -3% | 0.28
52 | CCC(C)(C)NC(=O)Cn1c(C)ccc(NS(=O)(=O)c2ccc(C)cc2)c1=O | -4% | 0.69
53 | Nc1c2c(-c3ccc(F)cc3)nc(NCCN3CCCCC3)nc2nn1-c1ccc(Cl)cc1 | -19% | 1.69
54 | CC(C)c1cc(=O)[nH]c(-n2nc(C3CC3)cc2NC(=O)c2ccccc2C(F)(F)F)n1 | 18% | -3.33
55 | CC(C)(C)c1cc(NC(=O)CCCc2ccccc2)n([C@H]2CCS(=O)(=O)C2)n1 | -2% | 0.38
56 | COc1ccc(C(=O)N2c3ncnn3C(c3ccccc3)CC2c2ccc(C)cc2)cc1OC (stereo not given) | 76% | -10.75
57 | CNC(=O)[C@@H]1C[C@H](NCc2cc(OC)c(OC)c(OC)c2)CN1CC(c1ccccc1)c1ccccc1 | 54% | -11.4
58 | COCCC(CNC(C)c1nccnc1C)NC(=O)OC(C)(C)C (stereo not given) | -12% | 1.51
59 | CN(Cc1ccc2cc(O)ccc2c1)C[C@H]1CCCCO1 | 8% | -0.87
60 | O=C(CCc1conc1-c1cccc(F)c1)NC1CC1 | -8% | 1.59
61 | O=C(NCc1ccc(Br)cc1)NC1CC2OCCCC12 (stereo not given) | -11% | 1.4
62 | C[C@@H](NC(=O)NC1CCc2[nH]cnc2C1)c1ccc(F)cc1 (stereo not given in full) | -10% | 1.89
63 | COCCCN(CCC(=O)NCCc1ccccc1)C(=O)c1cc(C)oc1C | 2% | -0.18
64 | CC(C)n1ccnc1CN1CCC[C@@](O)(CNC(=O)N2CCCCC2)CC1 | -5% | 0.65
65 | CCc1nnc(CNC(=O)C(=O)c2ccco2)o1 | -5% | 0.65
66 | CCC(C)CS(=O)(=O)NC(C)C1CC1 (stereo not given) | -4% | 0.39

Row | SMILES | % Inhibition | Z score
67 | O=S(=O)(c1ccccc1)N1CCC(OCCOc2cccnc2)CC1 | -7% | 1.14
68 | CCN(CC)C(=O)Nc1ccc(-c2c(C)nn(CC(N)=O)c2C)cc1 | 1% | -0.2
69 | CCN(CC)C(=O)c1cnc2snc(C)c2c1N1CCC(C(=O)Nc2ccc(Br)c(C)c2)CC1 | 1% | -0.18
70 | N#Cc1cc(OCC(F)F)nc2ccccc12 | -5% | 0.76
71 | CCC(=O)Nc1ccc(Oc2c(C)c(C(=O)O)nn2-c2ccccc2CC)c(S(=O)(=O)NCC(C)C)c1 | 97% | -9.77
72 | O=C(NCc1c(F)cccc1Cl)c1cnc(-c2cccnc2)nc1 | -19% | 1.75
73 | Cc1nn(-c2nc3ccccc3[nH]2)c2c1[C@@H](c1cccnc1)CC(=O)N2 | 68% | -14.32
74 | Cc1cc(NC(=O)Cc2ccc(-c3ccccc3)cc2)n(-c2nc3c(c(=O)[nH]2)CCC3)n1 | -4% | 0.86
75 | CCN(c1noc(C2CCN(C(=O)C(C)C)CC2)n1)C(C)C | -18% | 2.32
76 | Nc1c(Br)cc2oc(-c3ccc4ccccc4c3)nc2c1Br | 36% | -1.3
77 | Cc1ccc[n+](Cc2ccc3ccccc3n2)c1 | 59% | -7.89
78 | O=C(NC[C@]12C[C@H]1COC21CCC1)c1ncoc1-c1ccon1 | 5% | -0.99
79 | COc1ccc2[nH]c3c(c2c1)CCN(C(=O)c1ccc(C)c(C)c1)[C@@H]3c1ccccc1OC | 84% | -11.27
80 | CC(C)CCn1nnnc1[C@]1(N(C)C)CCCN(C(=O)CN2CCOCC2)C1 | 2% | -0.27
81 | CCNC(=O)c1cc(NCCc2nccn2Cc2ccccc2)ccn1 | -9% | 0.95
82 | COc1ccc(Oc2cn[nH]c2-c2ccc(OCc3ccc(F)cc3)cc2O)cc1 | 4% | -0.82
83 | Cc1n[nH]c(=O)c2c1cnn2-c1ccc(F)cc1 | 20% | -2.53
84 | C[C@H](NC(=O)c1ccccc1)C(=O)NCC1(N2CCOCC2)CCCCC1 | -4% | 0.39
85 | Fc1cnc(OC2Cc3ccccc3C2)nc1 | 60% | -5.26
